Experiment [1] in a line: small molecules captured by biotinylated probe aFSTL3 – biochemical, small-molecule microarray, fluorescence 635/667, stem cell growth factor project, primary screen (AID 1064).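 Note: measures binding of the biotinylated anti-FSTL3 antibody to printed compounds.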 The note with it: higher = more signal.
Experiment [2] in a line: binders from COS7 lysate, DM2A8 probe, primary screen, torsin A project, cell lysate, small-molecule microarray, fluorescence 635/667 (AID 1065). The settings on record: higher = more signal, COS7 lysate expressing mutant human TOR1A.
Experiment [3] is described as follows: small molecules captured by biotinylated probe aFGF2 – biochemical, small-molecule microarray, fluorescence 635/667, stem cell growth factor project, primary screen (AID 1067).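 Note: measures binding of biotinylated aFGF2 protein to printed compounds on slides; z-score merges feature fluorescence and signal-to-noise across triplicate slides.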 The settings on record: higher = more signal.
Experiment [4] in a line: small molecules captured by biotinylated probe aFGF10 – biochemical, small-molecule microarray, fluorescence 635/667, stem cell growth factor project, primary screen (AID 1071).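 Note: score merges 667 nm spot intensity and signal to noise from triplicate slides.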 The note with it: higher = more signal.
Experiment [5] concerns the target Neurogenic locus notch homolog protein 2 (Homo sapiens) (UniProt Q04721). As to the kind of experiment: small molecules binding Notch2 protein – biochemical, small-molecule microarray, 635 nm fluorescence, stem cell growth factors, primary screen (AID 1073). The note with it: higher = more signal.
For experiment [6], the target named is Pro-neuregulin-1, membrane-bound isoform (Homo sapiens) (UniProt Q02297). As to the kind of experiment: small molecules binding neuregulin-1 protein – biochemical, small-molecule microarray, fluorescence 635/667, psychiatric disease protein project, primary screen (AID 1075).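 Note: score combines 667 nm spot fluorescence with signal to noise.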 The settings on record: NRG1 binding, 635 nm fluorescence, higher = more signal.
Pro-neuregulin-1, membrane-bound isoform (Homo sapiens), sequence (Q02297 whole entry, looked up, the tested form may be a part, canonical isoform): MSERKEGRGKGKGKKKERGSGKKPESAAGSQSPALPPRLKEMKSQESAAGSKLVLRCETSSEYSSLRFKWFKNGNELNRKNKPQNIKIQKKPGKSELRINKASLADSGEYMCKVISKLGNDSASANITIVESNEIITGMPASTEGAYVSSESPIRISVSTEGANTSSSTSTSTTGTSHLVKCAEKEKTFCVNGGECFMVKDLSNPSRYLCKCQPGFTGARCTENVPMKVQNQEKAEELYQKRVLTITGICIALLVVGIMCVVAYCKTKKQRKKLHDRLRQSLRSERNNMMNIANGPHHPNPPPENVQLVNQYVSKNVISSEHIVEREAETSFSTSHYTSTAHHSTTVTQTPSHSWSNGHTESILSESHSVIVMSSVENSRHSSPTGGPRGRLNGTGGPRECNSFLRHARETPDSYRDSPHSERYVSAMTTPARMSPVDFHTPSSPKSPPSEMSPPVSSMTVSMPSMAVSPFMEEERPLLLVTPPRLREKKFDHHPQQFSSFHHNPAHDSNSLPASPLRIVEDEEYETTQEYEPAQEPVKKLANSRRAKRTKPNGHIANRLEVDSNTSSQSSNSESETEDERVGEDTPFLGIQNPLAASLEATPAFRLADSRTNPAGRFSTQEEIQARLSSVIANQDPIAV
The subject of experiment [7] is Neuregulin-1 EGF-like domain. Put plainly: small molecules binding NRG1 EGF domain – biochemical, small-molecule microarray, 635 nm fluorescence, primary screen (AID 1081).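 Note: binding of the protein to compounds printed on small-molecule microarray slides.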 The settings on record: higher = more signal.
Experiment [8] in a line: FRG1 expression reporter modulators in myotubes – cell-based, C2C12 myotubes, firefly/Renilla luciferase, luminescence, FRG1 inhibition for FSHD, primary screen (AID 1084). The settings on record: FRG1 promoter luciferase, higher = more signal, called active from +8 up or from −8 down.
The nature of experiment [9]: small molecules captured by biotinylated probe aFST – biochemical, small-molecule microarray, fluorescence 635/667, stem cell growth factor project, primary screen (AID 1086).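 Note: score merges 667 nm fluorescence with signal-to-noise of each printed compound spot.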 The settings on record: higher = more signal.
Experiment [10] is described as follows: binders of probe aHhip on microarray, primary screen, stem cell growth factor project, biochemical, small-molecule microarray, fluorescence 635/667 (AID 1087).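 Note: score merges spot fluorescence at 667nm with spot signal to noise ratio.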 The settings on record: higher = more signal.
Experiment [11] concerns PRMT1 (protein arginine N-methyltransferase 1). Put plainly: small molecules binding arginine methyltransferase PRMT1 – biochemical, small-molecule microarray, 635 nm fluorescence, primary screen (AID 1088).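 Note: binding of Prmt1 protein to compounds spotted on small-molecule microarray slides.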 The note with it: higher = more signal.
Experiment [12] in a line: growth effects on S. cerevisiae YJM789 – YJM789 clinical isolate, OD600, 24 h, basal, primary screen (AID 1089).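 Note: growth of clinical yeast isolate S. cerevisiae YJM 789 seeded 1000 cells per well; test concentration not given here.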 The note with it: higher = more signal, called active from +8 up or from −8 down.
Experiment [13] can be described thus: S. pombe growth modifiers, basal conditions – strain 972, OD600, 24 h, no modulator, primary screen (AID 1090).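 Note: basal condition with compound alone and no growth modifier present; test concentration not given here.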 The note with it: S. pombe 972 growth, higher = more signal, called active from +8 up or from −8 down.
Experiment [14] can be described thus: budding yeast growth modifiers under rapamycin – strain BY4716, OD600, 96 h, primary screen (AID 1091). Note: test concentration not given here. The settings on record: S. cerevisiae BY4716 + rapamycin, higher = more signal, called active from +8 up or from −8 down.
Experiment [15] addresses Torsin-1A-interacting protein 2 (Homo sapiens) (UniProt Q8NFQ8). As to the kind of experiment: small molecules binding lysate-expressed LULL1 – cell lysate, human LULL1 lysate, 635/667 nm fluorescence, primary screen (AID 1092).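 Note: probe is lysate of COS7 cells overexpressing human LULL1; score merges per-feature 667 nm fluorescence with signal-to-noise.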 The note with it: small-molecule microarray, hLULL1 lysate binding, 635 nm fluorescence; higher = more signal.
Experiment [16] in a line: optical density change of DRC41 E. coli – strain DRC41, OD650, 24 h, E. coli filamentation project, primary screen (AID 1093).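 Note: MC1000 strain lacking acrAB efflux and sulA so SOS filamentation is blocked; test concentration not given here.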 The note with it: E. coli DRC41 growth, higher = more signal, called active from +8 up or from −8 down.
Experiment [17] can be described thus: probe aLefty2 binding to arrayed compounds – biochemical, biotinylated probe, 635/667 nm fluorescence, primary screen (AID 1094).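 Note: score merges spot fluorescence near 667 nm with spot signal-to-noise ratio.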 The note with it: small-molecule microarray, higher = more signal.
Experiment [18] concerns Noggin (protein binding on small-molecule microarray). As to the kind of experiment: small molecules binding Noggin protein – biochemical, 635/667 nm fluorescence, primary screen (AID 1095).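 Note: score merges 667 nm feature fluorescence with signal to noise over triplicate slides.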 The settings on record: 635 nm fluorescence, higher = more signal.
Experiment [19] addresses Neurogenic locus notch homolog protein 3 (Homo sapiens) (UniProt Q9UM47). As to the kind of experiment: small molecules binding NOTCH3 protein – biochemical, 635/667 nm fluorescence, primary screen (AID 1096). The settings on record: small-molecule microarray, 635 nm fluorescence, higher = more signal.
A short description of experiment [20]: probe aEGFR binding to arrayed compounds – biochemical, biotinylated probe, 635/667 nm fluorescence, primary screen (AID 1097).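 Note: probe is a biotinylated anti-EGFR antibody binding compounds printed on slides; score combines fluorescence near 667 nm and signal to noise of each spot.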 The settings on record: small-molecule microarray, higher = more signal.

Drawing on PubChem BioAssay, this text covers composite z-score and z-score for 4 compounds.

Activity calls are given as the source filed them.

Torsin-1A-interacting protein 2 (Homo sapiens), sequence (Q8NFQ8 whole entry, looked up): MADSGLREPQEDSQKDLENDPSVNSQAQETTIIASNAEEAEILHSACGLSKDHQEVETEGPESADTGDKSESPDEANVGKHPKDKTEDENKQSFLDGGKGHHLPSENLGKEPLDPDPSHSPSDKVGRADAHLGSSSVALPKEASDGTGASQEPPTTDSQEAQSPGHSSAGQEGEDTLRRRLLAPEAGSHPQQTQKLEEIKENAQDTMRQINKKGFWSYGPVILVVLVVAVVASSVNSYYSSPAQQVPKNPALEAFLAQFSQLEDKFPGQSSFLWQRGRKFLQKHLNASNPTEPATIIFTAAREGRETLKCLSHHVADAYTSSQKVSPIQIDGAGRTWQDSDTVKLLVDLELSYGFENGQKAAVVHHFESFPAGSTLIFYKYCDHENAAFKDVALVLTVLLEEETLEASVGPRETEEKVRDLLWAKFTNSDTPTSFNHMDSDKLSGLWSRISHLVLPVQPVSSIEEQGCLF
Neurogenic locus notch homolog protein 3 (Homo sapiens), sequence (Q9UM47 whole entry, looked up): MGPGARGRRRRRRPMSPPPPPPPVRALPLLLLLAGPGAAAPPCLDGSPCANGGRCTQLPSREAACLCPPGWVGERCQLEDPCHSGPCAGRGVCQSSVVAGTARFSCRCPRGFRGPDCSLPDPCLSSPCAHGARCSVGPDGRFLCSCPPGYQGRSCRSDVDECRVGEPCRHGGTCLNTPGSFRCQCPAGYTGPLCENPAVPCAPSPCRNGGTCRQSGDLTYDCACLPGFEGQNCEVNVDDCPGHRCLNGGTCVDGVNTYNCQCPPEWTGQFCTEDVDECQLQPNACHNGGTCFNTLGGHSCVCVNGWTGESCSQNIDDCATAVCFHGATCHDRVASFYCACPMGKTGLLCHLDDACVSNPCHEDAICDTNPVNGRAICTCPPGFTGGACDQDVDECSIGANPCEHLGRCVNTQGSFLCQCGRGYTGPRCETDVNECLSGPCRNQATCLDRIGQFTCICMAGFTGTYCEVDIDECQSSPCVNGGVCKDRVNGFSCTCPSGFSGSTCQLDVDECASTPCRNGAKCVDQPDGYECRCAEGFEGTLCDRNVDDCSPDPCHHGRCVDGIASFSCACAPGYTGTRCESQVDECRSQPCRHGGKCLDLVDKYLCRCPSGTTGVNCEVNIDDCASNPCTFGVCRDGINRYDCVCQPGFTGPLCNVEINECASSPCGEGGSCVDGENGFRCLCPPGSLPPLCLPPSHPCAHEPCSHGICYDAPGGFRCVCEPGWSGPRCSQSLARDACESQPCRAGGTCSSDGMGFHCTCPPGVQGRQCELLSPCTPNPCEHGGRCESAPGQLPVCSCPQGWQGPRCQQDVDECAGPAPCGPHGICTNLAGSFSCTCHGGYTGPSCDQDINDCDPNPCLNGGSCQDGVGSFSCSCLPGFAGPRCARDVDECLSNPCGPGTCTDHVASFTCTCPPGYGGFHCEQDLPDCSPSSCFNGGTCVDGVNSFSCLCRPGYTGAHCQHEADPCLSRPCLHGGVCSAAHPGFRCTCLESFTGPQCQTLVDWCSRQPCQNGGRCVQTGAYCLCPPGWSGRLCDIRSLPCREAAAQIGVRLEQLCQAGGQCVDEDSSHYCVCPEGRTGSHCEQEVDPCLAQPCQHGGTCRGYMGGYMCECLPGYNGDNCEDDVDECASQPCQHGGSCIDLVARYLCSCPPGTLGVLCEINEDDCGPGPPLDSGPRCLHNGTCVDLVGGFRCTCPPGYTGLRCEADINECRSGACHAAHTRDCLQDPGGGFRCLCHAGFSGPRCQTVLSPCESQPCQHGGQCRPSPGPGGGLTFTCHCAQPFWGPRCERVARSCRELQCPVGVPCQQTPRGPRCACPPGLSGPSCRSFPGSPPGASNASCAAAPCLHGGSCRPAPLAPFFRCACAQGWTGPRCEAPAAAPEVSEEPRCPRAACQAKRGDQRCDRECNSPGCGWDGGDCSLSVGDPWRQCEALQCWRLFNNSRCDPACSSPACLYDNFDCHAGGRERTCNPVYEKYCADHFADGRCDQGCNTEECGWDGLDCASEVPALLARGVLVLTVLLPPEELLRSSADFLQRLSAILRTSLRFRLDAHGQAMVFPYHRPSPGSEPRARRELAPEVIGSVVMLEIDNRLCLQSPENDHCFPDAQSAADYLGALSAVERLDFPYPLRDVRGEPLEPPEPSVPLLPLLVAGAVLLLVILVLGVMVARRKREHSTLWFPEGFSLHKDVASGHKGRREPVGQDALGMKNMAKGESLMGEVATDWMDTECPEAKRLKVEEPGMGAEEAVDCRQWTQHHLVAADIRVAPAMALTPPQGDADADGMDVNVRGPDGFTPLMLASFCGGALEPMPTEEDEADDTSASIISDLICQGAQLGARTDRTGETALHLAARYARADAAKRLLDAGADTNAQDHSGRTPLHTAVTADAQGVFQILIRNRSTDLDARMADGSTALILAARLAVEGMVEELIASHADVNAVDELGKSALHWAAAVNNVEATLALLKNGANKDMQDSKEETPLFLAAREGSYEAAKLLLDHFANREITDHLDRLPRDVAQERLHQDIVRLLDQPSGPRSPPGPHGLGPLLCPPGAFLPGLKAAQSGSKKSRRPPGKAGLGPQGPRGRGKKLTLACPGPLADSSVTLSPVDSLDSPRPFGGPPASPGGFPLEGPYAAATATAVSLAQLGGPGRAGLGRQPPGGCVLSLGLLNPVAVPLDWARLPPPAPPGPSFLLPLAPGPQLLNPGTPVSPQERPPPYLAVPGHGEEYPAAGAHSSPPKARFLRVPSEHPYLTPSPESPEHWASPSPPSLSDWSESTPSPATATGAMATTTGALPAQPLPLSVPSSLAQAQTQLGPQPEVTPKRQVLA

On to `CC(=O)c1ccc(C(O)C2C=CC3C(=O)N(C)C(=O)C3N2NC(=O)OC(C)(C)C)cc1` (stereo not given), for which the composite z-score in experiment [1] was determined as 0.301; in experiment [2] it was 0.169; in [3], 0.152; in [4] it was 1.13; in experiment [5], 1.61; in experiment [6], 2.11. In addition, the composite z-score in experiment [7] is 1.35; in [9], 0.948; in [10] it was -0.154; in experiment [11], 1.54; in experiment [15] it was 3.47; in experiment [17] it was 0.236. Also, the composite z-score was -0.465 in [18], 1.11 in experiment [19] and 0.357 in experiment [20]. Further, the z-score in experiment [8] is 0.929 (inactive); in experiment [12], 0.269 (inactive); in experiment [13], 1.08 (inactive); in [14] it was 1.59 (inactive); in experiment [16], -1.24 (inactive).
In the case of `CCCC[C@H]1OB(O)C[C@H]2C1=C(C)C[C@H]1C(=O)C=CC(=O)[C@H]12`, the composite z-score was -0.567 in experiment [1]; -0.0474 in experiment [2]; -0.0887 in experiment [3]; 0.309 in [4]; 0.425 in experiment [5]; 0.532 in experiment [6]. Moreover, the composite z-score was 0.698 in experiment [7]; 0.189 in experiment [9]; 0.176 in [10]; 1.24 in [11]; 1.01 in experiment [15]; -0.0916 in experiment [17]. Moreover, the composite z-score in [18] is 0.782; in [19] it was 1.04; in [20] it was -0.071. For the same compound, the z-score in experiment [8] was 0.358 (inactive); in [12] it was 0.111 (inactive); in [13] it was -15.4 (active); in [14], -0.0407 (inactive); in experiment [16] it was -0.0396 (inactive).
Turning to `CC[C@H](C)C(=O)O[C@H]1CC[C@]2(C)C3=C(CCC2C1(C)C)[C@]1(C)CC[C@H]([C@H](C)CCCC(C)C)[C@@]1(C)CC3` (stereo not given in full), the composite z-score was -0.598 in [1]; 0.191 in experiment [2]; -0.0691 in experiment [3]; 0.332 in experiment [4]; 0.414 in experiment [5]; 0.0345 in experiment [6]. Further, the composite z-score in experiment [7] is 0.966; in experiment [9], 0.0889; in [10] it was 0.315; in experiment [11], 0.0683; in experiment [15], 0.125; in experiment [17], -0.108. Further, the composite z-score in [18] is 0.296; in experiment [19], 0.854; in experiment [20] it was -0.0431. The z-score in [8] is 0.169 (inactive); in experiment [12] it was 0.737 (inactive); in [13] it was 0.14 (inactive); in [14], 0.17 (inactive); in experiment [16], 2.24 (inactive).
Consider `COCCOC(=O)N1C(=O)[C@@]2(c3cc(C#CCC(C(=O)OC)C(=O)OC)ccc31)[C@H](C(=O)N1CCc3cc(OC)c(OC)cc3C1)[C@H]1C(=O)O[C@H](c3ccccc3)[C@H](c3ccccc3)N1[C@@H]2c1ccc(O)cc1`, for which the composite z-score in experiment [1] was -0.318; in [2], 0.731; in experiment [3], 0.0732; in experiment [4], 0.858; in experiment [5], 1.54; in [6], 0.729. Further, the composite z-score is 1.23 in [7]; 0.346 in [9]; -0.0459 in experiment [10]; 1.54 in [11]; 1.99 in experiment [15]; 0.0704 in experiment [17]. For the same compound, the composite z-score in experiment [18] stood at 1.19; in experiment [19], 1.08; in [20] it was 0.135. Also, the z-score in experiment [8] was 0.217 (inactive); in experiment [12], 0.215 (inactive); in experiment [13], 0.233 (inactive); in [14], 0.773 (inactive); in experiment [16] it was 0.204 (inactive).
